This passage reports IC50 results from PubChem BioAssay AID651561 (Sanford-Burnham Center for Chemical Genomics, 2012).

This assay is described as follows: mitochondrial permeability transition pore inhibitors, dose response, biochemical, absorbance, uHTS hits (AID 651561). To be noted: isolated mitochondria swelling.

Structures are written as SMILES. This is one part of the list. Unmarked numbers belong to inactive results. The source made the active and inactive calls. Rule as the data show it: active = IC50 below about 20 µM; inactive = the rest.

For `O=C(NC1CCN(Cc2ccccc2)CC1)c1cc(Br)c(Br)[nH]1`, the IC50 was greater than 100 µM.

In the case of `CCCC[C@@H]1CN=C(N)N1CCc1cc(C(F)(F)F)cc(C(F)(F)F)c1`, the half-maximal inhibitory concentration (IC50) is 6.67 µM (active).

On to `FC(F)(F)COc1nc(N2CCCCC2)nc(N2CCNCC2)n1`, for which the half-inhibitory concentration (IC50) is 18.9 µM (active).

As to `Brc1ccc(CSc2ccc(-c3ccco3)nn2)cc1`, the IC50 is greater than 100 µM.

On to `CCCCOC(=O)CNc1nnc(SCC(=O)OCC)[nH]c1=O`, for which the IC50 is greater than 100 µM.

For `Clc1ccc(-c2cc(C3CCNCC3)[nH]n2)c(Cl)c1`, the 50% inhibitory concentration (IC50) was 11.7 µM (active).

For `O=C(COC(=O)c1ccccc1NC(=O)c1ccco1)Nc1ccc2c(c1)OC(F)(F)O2`, the IC50 is 23.5 µM.

For `NC(N)=N/N=C/c1ccc(Cl)c([N+](=O)[O-])c1`, the IC50 was 7.68 µM (active).

As to `COCCn1c(CN2CCC(Cc3ccccc3)CC2)nc2c1c(=O)n(C)c(=O)n2C`, the 50% inhibitory concentration (IC50) was 3.99 µM (active).

As for `Cc1ccc2c(c1)C1CN(C)CCC1N2S(=O)(=O)c1ccc(Oc2ccc([N+](=O)[O-])cc2)cc1` (stereo not given), the half-maximal inhibitory concentration (IC50) was 17.5 µM (active).

For `N=c1n(Cc2ccc(Cl)cc2)c2ccccc2n1CC(O)c1ccco1` (stereo not given), the half-inhibitory concentration (IC50) was 5.87 µM (active).

Regarding `CN(C)Cc1ccccc1C1(O)c2ccccc2CSc2ccccc21` (stereo not given), the half-maximal inhibitory concentration (IC50) was 13.4 µM (active).

For the molecule `CCNCCC(=O)N1c2ccccc2Sc2ccc(NC(=O)OCC)cc21`, the IC50 was 32.7 µM.

For `O=C(c1ccc(Cl)cc1)c1ccc(OCC(O)CN2CCCCC2)cc1` (stereo not given), the IC50 was 17.4 µM (active).

In the case of `CCCC(C(=O)OCCN(CC)CC)(c1ccccc1)c1ccccc1`, the IC50 was 12.5 µM (active).
